The record followed here is paper PMC9838217, “Structure of SALL4 zinc finger domain reveals link between AT-rich DNA binding and Okihiro syndrome”.

Changes are numbered by the printed parent chain.

What all share (test): HT-SELEX; high values mean tight binding
Holding throughout (conditions): protein: recombinant; vector His6-GST; dsDNA, one strand shown

Assay [1] addresses T1, SALL4 ZFC4 WT (HT-SELEX) (Mus musculus, UniProt Q8BX22 870-940).
T1 sequence: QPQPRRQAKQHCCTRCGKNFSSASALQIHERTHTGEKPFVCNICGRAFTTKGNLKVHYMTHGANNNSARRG
The essentials: (§1)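 Binding signal is expressed as fold change in each canonical k-mer's read fraction over the initial random library. To obtain it, 1 µg of purified recombinant mouse SALL4 zinc finger cluster 4 (residues 870–940) was incubated for 10 min at room temperature with library DNA (1.5 µg first cycle, 200 ng later cycles) in 100 µl of 10 mM Tris–HCl pH 7.5, 50 mM NaCl, poly(dI-dC) and DTT. Ni2+ bead-captured complexes went through washing, PCR amplification and reselection for up to 6 cycles, in triplicate, before MiSeq sequencing and scanning for 6-mers.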

Assay [2] concerns the target T2, SALL4 ZFC4 R900W (HT-SELEX) (Mus musculus, UniProt Q8BX22 870-940, R900W).
T2 sequence: T1 sequence with R31W
The method in brief: as §1

The target in assay [3] is T3, SALL4 ZFC4 G921D (HT-SELEX) (Mus musculus, UniProt Q8BX22 870-940, G921D).
T3 sequence: T1 sequence with G52D
The method in brief: as §1

For the sequence AAACAG, the binding signal was 1.101 ± 0.00341 fold-change vs cycle 0 in assay [1], 1.27 ± 0.0528 fold-change vs cycle 0 in assay [2] and 1.23 ± 0.0148 fold-change vs cycle 0 in assay [3].

Turning to CTATTC, the binding signal in assay [1] was 1.3 ± 0.0236 fold-change vs cycle 0; in assay [2], 1.46 ± 0.0185 fold-change vs cycle 0; in assay [3], 1.39 ± 0.0918 fold-change vs cycle 0.

With CCCTTA, the binding signal worked out at 0.943 ± 0.0612 fold-change vs cycle 0 in assay [1], 1.06 ± 0.0532 fold-change vs cycle 0 in assay [2] and 1.02 ± 0.0595 fold-change vs cycle 0 in assay [3].

Take CGCTTA: the binding signal in assay [1] was determined as 0.535 ± 0.019 fold-change vs cycle 0; in assay [2], 0.58 ± 0.0258 fold-change vs cycle 0; in assay [3], 0.684 ± 0.061 fold-change vs cycle 0.

Turning to GCTCAA, the figures for the binding signal in assay [1], in assay [2] and in assay [3] were 0.548 ± 0.03 fold-change vs cycle 0, 0.644 ± 0.0305 fold-change vs cycle 0 and 0.763 ± 0.038 fold-change vs cycle 0, respectively.

With AGAAAA, the binding signal came to 1.83 ± 0.0887 fold-change vs cycle 0 in assay [1], 1.85 ± 0.0773 fold-change vs cycle 0 in assay [2] and 1.63 ± 0.11 fold-change vs cycle 0 in assay [3].

Consider AACGCT, for which the binding signal in assay [1] is 0.549 ± 0.0698 fold-change vs cycle 0; in assay [2] it was 0.603 ± 0.0229 fold-change vs cycle 0; in assay [3], 0.738 ± 0.0676 fold-change vs cycle 0.

Regarding GACTCC, the figures for the binding signal in assay [1], in assay [2] and in assay [3] were 0.5 ± 0.00838 fold-change vs cycle 0, 0.594 ± 0.00754 fold-change vs cycle 0 and 0.705 ± 0.0401 fold-change vs cycle 0, respectively.

As for GGAGTA, the binding signal is 0.898 ± 0.0231 fold-change vs cycle 0 in assay [1], 0.991 ± 0.0565 fold-change vs cycle 0 in assay [2] and 1.01 ± 0.0114 fold-change vs cycle 0 in assay [3].

With TACCAA, the results for the binding signal in assay [1], in assay [2] and in assay [3] were 1.27 ± 0.0357 fold-change vs cycle 0, 1.33 ± 0.0163 fold-change vs cycle 0 and 1.32 ± 0.055 fold-change vs cycle 0, respectively.

In the case of AACCGT, the binding signal in assay [1] was found to be 0.674 ± 0.0289 fold-change vs cycle 0; in assay [2], 0.776 ± 0.0238 fold-change vs cycle 0; in assay [3], 0.826 ± 0.0315 fold-change vs cycle 0.

On to TTGCAA, for which the binding signal in assay [1] was 1.13 ± 0.0202 fold-change vs cycle 0; in assay [2], 1.09 ± 0.0477 fold-change vs cycle 0; in assay [3], 1.146 ± 0.00914 fold-change vs cycle 0.

Turning to ACTGCA, the binding signal came to 0.647 ± 0.0528 fold-change vs cycle 0 in assay [1], 0.7299 ± 0.00625 fold-change vs cycle 0 in assay [2] and 0.797 ± 0.0181 fold-change vs cycle 0 in assay [3].

Take CTATAG: the binding signal in assay [1] was determined as 1.37 ± 0.136 fold-change vs cycle 0; in assay [2], 1.45 ± 0.0344 fold-change vs cycle 0; in assay [3] it was 1.35 ± 0.128 fold-change vs cycle 0.

Regarding GACTAC, the binding signal in assay [1] came out at 0.777 ± 0.0619 fold-change vs cycle 0; in assay [2], 0.891 ± 0.0393 fold-change vs cycle 0; in assay [3] it was 0.967 ± 0.0652 fold-change vs cycle 0.

As for ATTCTG, the values for the binding signal in assay [1], in assay [2] and in assay [3] were 1.27 ± 0.0284 fold-change vs cycle 0, 1.35 ± 0.0356 fold-change vs cycle 0 and 1.28 ± 0.0492 fold-change vs cycle 0, respectively.

Consider GATCGA, for which the binding signal in assay [1] came to 0.664 ± 0.0531 fold-change vs cycle 0; in assay [2], 0.763 ± 0.0206 fold-change vs cycle 0; in assay [3] it was 0.91 ± 0.0578 fold-change vs cycle 0.

Take ACCACC: the binding signal in assay [1] came out at 0.457 ± 0.039 fold-change vs cycle 0; in assay [2], 0.514 ± 0.0309 fold-change vs cycle 0; in assay [3] it was 0.616 ± 0.0424 fold-change vs cycle 0.

In the case of AATTAG, the binding signal in assay [1] is 1.92 ± 0.0642 fold-change vs cycle 0; in assay [2] it was 1.97 ± 0.0604 fold-change vs cycle 0; in assay [3], 1.75 ± 0.104 fold-change vs cycle 0.

With AACTTC, the binding signal turned out to be 1.37 ± 0.0514 fold-change vs cycle 0 in assay [1], 1.52 ± 0.0544 fold-change vs cycle 0 in assay [2] and 1.4 ± 0.0625 fold-change vs cycle 0 in assay [3].

As for CCCGTA, the binding signal in assay [1] was 0.415 ± 0.0258 fold-change vs cycle 0; in assay [2] it was 0.477 ± 0.0181 fold-change vs cycle 0; in assay [3], 0.557 ± 0.0362 fold-change vs cycle 0.

As for GAATTA, the binding signal is 2.39 ± 0.113 fold-change vs cycle 0 in assay [1], 1.95 ± 0.0992 fold-change vs cycle 0 in assay [2] and 1.75 ± 0.12 fold-change vs cycle 0 in assay [3].

In the case of CATTGA, the values for the binding signal in assay [1], in assay [2] and in assay [3] were 1.25 ± 0.0236 fold-change vs cycle 0, 1.39 ± 0.0271 fold-change vs cycle 0 and 1.35 ± 0.0347 fold-change vs cycle 0, respectively.

With GATAGC, the binding signal in assay [1] is 0.692 ± 0.0348 fold-change vs cycle 0; in assay [2], 0.798 ± 0.0237 fold-change vs cycle 0; in assay [3] it was 0.8754 ± 0.00393 fold-change vs cycle 0.

AGTGTA: the results for the binding signal in assay [1], in assay [2] and in assay [3] were 1.32 ± 0.061 fold-change vs cycle 0, 1.43 ± 0.0767 fold-change vs cycle 0 and 1.36 ± 0.1 fold-change vs cycle 0, respectively.

As to CCTCCC, the binding signal was determined as 0.317 ± 0.0293 fold-change vs cycle 0 in assay [1], 0.372 ± 0.0347 fold-change vs cycle 0 in assay [2] and 0.467 ± 0.0525 fold-change vs cycle 0 in assay [3].

For ATCCAA, the binding signal in assay [1] is 1.28 ± 0.0363 fold-change vs cycle 0; in assay [2], 1.37 ± 0.0499 fold-change vs cycle 0; in assay [3], 1.32 ± 0.0492 fold-change vs cycle 0.

On to GACTGC, for which the values for the binding signal in assay [1], in assay [2] and in assay [3] were 0.3204 ± 0.00172 fold-change vs cycle 0, 0.399 ± 0.0161 fold-change vs cycle 0 and 0.525 ± 0.0461 fold-change vs cycle 0, respectively.

In the case of GTGTGA, the binding signal amounted to 0.748 ± 0.0198 fold-change vs cycle 0 in assay [1], 0.881 ± 0.0312 fold-change vs cycle 0 in assay [2] and 0.9 ± 0.0278 fold-change vs cycle 0 in assay [3].

AGGACT: the binding signal in assay [1] amounted to 0.864 ± 0.0148 fold-change vs cycle 0; in assay [2], 0.994 ± 0.0593 fold-change vs cycle 0; in assay [3] it was 1.02 ± 0.0375 fold-change vs cycle 0.

For the sequence CAGCAC, the binding signal in assay [1] came out at 0.3 ± 0.0076 fold-change vs cycle 0; in assay [2] it was 0.335 ± 0.0156 fold-change vs cycle 0; in assay [3], 0.476 ± 0.0603 fold-change vs cycle 0.

Regarding GAATGC, the binding signal in assay [1] was found to be 0.632 ± 0.0438 fold-change vs cycle 0; in assay [2], 0.728 ± 0.0366 fold-change vs cycle 0; in assay [3], 0.816 ± 0.0183 fold-change vs cycle 0.

Consider CGTAAC, for which the results for the binding signal in assay [1], in assay [2] and in assay [3] were 0.768 ± 0.0406 fold-change vs cycle 0, 0.887 ± 0.0447 fold-change vs cycle 0 and 0.922 ± 0.0472 fold-change vs cycle 0, respectively.

With GTATAC, the binding signal is 1.25 ± 0.0389 fold-change vs cycle 0 in assay [1], 1.39 ± 0.0328 fold-change vs cycle 0 in assay [2] and 1.34 ± 0.0932 fold-change vs cycle 0 in assay [3].

Consider ACACCG, for which the binding signal stood at 0.325 ± 0.0278 fold-change vs cycle 0 in assay [1], 0.384 ± 0.0241 fold-change vs cycle 0 in assay [2] and 0.5 ± 0.0673 fold-change vs cycle 0 in assay [3].

As for CTCTAC, the binding signal is 0.799 ± 0.0191 fold-change vs cycle 0 in assay [1], 0.917 ± 0.016 fold-change vs cycle 0 in assay [2] and 0.954 ± 0.0195 fold-change vs cycle 0 in assay [3].
